Measured values reported in the supplement of paper PMC11732987, “Enantioselective OTUD7B fragment discovery through chemoproteomics screening and high-throughput optimisation” (Communications Chemistry, 2025).

Legend:
Assay in all cases: log2 ratio of Biotin-Ahx-Ub-VS probe labelling (fragment/DMSO); higher = less target engagement (more negative = stronger competition), active = hit call of the paper (q ≤ 0.05, log2 ratio ≤ -1)
Details in all cases: compound concentration: 200 uM; treatment time: 3 h
USP42 = molecular target: T1, USP42 (UniProt Q9H9J4)
T1 sequence (whole entry): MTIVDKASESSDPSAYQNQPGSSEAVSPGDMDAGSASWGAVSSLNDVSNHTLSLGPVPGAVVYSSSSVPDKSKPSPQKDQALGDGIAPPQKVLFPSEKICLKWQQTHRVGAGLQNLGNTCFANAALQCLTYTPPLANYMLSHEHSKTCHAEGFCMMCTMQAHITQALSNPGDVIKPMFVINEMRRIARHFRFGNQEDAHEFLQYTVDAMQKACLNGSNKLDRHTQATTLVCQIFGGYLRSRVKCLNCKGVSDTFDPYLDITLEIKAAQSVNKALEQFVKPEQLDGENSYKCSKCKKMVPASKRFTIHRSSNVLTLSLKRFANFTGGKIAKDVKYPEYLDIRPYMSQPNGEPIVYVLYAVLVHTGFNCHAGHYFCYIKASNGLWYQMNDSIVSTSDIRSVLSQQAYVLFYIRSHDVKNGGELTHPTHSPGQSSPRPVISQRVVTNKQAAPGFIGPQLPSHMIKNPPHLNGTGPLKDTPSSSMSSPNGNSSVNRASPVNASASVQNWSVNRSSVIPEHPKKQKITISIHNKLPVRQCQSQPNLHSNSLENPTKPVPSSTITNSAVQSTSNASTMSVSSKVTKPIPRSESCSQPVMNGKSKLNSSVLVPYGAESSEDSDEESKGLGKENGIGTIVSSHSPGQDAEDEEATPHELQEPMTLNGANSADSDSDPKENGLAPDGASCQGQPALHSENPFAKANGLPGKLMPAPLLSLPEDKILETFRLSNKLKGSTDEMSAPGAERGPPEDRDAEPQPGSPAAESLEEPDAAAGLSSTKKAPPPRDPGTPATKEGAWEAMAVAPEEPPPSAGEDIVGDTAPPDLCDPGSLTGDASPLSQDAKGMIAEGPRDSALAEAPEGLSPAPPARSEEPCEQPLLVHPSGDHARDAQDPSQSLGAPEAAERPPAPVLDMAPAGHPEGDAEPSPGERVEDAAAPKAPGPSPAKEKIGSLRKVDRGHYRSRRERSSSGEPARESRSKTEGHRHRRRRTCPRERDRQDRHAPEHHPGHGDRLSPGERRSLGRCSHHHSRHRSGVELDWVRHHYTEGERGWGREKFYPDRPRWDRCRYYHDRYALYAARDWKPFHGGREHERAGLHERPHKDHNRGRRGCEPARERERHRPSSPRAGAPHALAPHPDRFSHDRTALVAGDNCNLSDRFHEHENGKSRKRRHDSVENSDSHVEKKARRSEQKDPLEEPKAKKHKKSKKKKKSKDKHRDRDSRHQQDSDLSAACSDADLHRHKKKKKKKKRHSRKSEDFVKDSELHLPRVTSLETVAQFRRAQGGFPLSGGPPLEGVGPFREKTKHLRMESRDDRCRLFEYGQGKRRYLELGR
Summary of the method: (§1)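 Labelled DUBs from HEK293T lysate were NeutrAvidin-enriched, digested with LysC and trypsin, and run by diaPASEF LC-MS/MS. Before that, each 495 µg sample in Tris/CHAPS/IGEPAL buffer with protease inhibitors was treated in triplicate with fragment at 200 µM or vehicle for 3 h, then with Biotin-Ahx-Ub-VS at 0.5 µM final for 1 h. Values are average log2 ratios of fragment over vehicle by unpaired t-test, based on global-median-normalised Spectronaut label-free quantities from proteins with ≥2 unique peptides.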

USP46 = USP46 (UniProt P62068)
Sequence of USP46 (P62068 whole entry): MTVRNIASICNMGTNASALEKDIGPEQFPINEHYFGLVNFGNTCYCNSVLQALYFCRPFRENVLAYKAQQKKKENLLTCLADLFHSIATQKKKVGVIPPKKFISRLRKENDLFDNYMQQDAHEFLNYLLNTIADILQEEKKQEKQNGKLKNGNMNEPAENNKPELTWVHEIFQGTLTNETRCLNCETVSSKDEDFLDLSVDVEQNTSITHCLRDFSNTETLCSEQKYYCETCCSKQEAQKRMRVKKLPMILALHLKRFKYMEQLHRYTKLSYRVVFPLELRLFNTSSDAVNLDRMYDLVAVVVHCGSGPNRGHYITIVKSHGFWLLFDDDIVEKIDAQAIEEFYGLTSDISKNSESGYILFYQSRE
Summary of the method: as §1

USP47 = molecular target: T2, USP47 (UniProt Q96K76)
T2 sequence (whole entry): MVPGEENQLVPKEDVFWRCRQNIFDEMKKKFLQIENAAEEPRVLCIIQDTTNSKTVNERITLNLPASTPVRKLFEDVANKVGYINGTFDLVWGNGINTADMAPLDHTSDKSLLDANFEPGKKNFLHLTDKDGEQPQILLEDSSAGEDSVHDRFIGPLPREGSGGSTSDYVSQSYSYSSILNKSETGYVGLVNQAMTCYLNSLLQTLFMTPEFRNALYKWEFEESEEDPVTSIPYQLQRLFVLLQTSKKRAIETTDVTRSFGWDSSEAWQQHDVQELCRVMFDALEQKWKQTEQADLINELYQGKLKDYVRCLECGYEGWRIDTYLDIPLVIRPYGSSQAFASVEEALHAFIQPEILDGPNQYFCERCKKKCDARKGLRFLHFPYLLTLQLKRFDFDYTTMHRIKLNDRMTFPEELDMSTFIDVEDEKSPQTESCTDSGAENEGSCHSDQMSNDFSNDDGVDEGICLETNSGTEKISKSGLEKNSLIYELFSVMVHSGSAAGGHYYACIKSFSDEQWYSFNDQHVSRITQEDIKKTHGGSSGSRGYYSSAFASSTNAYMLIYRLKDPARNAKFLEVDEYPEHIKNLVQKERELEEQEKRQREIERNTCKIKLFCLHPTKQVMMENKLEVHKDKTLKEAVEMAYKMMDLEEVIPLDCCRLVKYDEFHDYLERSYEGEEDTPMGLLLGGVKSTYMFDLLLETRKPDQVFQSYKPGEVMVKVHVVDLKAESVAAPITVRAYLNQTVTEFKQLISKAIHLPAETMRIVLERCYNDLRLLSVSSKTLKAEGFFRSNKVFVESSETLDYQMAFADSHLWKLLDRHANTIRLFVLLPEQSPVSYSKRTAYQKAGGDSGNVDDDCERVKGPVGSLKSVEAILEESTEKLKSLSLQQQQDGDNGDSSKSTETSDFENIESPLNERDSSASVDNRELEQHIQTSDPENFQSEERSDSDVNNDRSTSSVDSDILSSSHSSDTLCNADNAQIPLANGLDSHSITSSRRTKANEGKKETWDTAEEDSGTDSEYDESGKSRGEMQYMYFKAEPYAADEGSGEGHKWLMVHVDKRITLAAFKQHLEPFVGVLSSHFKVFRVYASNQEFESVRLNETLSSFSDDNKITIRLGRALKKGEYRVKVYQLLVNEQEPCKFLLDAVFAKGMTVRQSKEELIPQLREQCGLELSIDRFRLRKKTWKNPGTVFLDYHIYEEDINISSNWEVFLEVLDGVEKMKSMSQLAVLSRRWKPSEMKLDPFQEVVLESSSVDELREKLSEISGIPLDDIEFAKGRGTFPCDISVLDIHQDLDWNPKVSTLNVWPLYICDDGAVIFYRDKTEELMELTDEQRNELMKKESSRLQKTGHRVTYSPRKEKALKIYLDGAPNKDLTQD
Summary of the method: as §1

USP48 = molecular target: T3, USP48 (UniProt Q86UV5)
T3 sequence (whole entry): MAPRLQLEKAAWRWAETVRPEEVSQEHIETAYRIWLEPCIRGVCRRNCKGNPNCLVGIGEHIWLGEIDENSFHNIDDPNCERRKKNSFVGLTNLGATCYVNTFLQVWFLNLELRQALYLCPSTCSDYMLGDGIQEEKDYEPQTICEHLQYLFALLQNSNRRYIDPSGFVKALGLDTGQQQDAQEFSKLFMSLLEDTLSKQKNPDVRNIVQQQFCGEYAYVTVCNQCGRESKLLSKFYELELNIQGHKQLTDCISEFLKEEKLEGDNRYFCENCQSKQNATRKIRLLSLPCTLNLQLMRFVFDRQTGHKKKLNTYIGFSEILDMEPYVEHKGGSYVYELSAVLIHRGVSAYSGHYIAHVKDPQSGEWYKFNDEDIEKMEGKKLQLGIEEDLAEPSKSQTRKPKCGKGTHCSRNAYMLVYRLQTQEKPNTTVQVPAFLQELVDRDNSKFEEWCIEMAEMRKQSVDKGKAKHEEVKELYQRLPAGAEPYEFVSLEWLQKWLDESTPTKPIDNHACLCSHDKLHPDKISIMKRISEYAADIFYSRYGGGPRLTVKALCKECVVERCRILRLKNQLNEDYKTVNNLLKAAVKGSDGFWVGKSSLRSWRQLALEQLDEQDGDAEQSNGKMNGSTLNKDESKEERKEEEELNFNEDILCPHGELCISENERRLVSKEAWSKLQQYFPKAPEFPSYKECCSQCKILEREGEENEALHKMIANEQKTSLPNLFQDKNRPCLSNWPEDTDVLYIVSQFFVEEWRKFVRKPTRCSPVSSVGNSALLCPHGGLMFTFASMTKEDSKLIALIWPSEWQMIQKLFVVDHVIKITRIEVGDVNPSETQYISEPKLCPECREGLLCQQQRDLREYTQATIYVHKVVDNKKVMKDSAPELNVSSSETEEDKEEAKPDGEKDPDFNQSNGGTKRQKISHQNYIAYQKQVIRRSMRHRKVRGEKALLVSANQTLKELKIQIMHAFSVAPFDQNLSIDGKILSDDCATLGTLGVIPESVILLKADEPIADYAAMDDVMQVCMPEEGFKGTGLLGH
Summary of the method: as §1

USP5 = molecular target: T4, USP5 (UniProt P45974)
T4 sequence (whole entry): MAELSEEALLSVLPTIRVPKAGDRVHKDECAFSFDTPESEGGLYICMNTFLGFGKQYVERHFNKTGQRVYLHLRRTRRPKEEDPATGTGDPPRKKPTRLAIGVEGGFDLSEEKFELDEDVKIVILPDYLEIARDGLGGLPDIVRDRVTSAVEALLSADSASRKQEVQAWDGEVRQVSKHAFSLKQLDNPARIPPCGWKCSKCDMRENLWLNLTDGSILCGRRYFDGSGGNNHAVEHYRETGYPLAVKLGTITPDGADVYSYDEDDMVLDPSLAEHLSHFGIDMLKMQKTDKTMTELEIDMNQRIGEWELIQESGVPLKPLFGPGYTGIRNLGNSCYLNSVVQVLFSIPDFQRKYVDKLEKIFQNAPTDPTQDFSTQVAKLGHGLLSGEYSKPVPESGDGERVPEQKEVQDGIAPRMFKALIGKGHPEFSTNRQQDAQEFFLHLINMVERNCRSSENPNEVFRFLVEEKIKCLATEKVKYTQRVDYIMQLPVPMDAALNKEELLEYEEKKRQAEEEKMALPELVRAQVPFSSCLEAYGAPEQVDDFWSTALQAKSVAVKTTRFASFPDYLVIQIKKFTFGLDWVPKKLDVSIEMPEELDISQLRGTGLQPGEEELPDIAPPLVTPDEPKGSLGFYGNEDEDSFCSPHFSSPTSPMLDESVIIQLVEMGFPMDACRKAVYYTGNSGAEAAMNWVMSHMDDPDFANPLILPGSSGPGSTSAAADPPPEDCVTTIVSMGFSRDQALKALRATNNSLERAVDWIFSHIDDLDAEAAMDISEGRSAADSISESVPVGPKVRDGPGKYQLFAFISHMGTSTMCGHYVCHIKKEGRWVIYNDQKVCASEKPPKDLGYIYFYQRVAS
Summary of the method: as §1

USP54 = USP54 (UniProt Q70EL1)
Sequence of USP54 (Q70EL1 whole entry): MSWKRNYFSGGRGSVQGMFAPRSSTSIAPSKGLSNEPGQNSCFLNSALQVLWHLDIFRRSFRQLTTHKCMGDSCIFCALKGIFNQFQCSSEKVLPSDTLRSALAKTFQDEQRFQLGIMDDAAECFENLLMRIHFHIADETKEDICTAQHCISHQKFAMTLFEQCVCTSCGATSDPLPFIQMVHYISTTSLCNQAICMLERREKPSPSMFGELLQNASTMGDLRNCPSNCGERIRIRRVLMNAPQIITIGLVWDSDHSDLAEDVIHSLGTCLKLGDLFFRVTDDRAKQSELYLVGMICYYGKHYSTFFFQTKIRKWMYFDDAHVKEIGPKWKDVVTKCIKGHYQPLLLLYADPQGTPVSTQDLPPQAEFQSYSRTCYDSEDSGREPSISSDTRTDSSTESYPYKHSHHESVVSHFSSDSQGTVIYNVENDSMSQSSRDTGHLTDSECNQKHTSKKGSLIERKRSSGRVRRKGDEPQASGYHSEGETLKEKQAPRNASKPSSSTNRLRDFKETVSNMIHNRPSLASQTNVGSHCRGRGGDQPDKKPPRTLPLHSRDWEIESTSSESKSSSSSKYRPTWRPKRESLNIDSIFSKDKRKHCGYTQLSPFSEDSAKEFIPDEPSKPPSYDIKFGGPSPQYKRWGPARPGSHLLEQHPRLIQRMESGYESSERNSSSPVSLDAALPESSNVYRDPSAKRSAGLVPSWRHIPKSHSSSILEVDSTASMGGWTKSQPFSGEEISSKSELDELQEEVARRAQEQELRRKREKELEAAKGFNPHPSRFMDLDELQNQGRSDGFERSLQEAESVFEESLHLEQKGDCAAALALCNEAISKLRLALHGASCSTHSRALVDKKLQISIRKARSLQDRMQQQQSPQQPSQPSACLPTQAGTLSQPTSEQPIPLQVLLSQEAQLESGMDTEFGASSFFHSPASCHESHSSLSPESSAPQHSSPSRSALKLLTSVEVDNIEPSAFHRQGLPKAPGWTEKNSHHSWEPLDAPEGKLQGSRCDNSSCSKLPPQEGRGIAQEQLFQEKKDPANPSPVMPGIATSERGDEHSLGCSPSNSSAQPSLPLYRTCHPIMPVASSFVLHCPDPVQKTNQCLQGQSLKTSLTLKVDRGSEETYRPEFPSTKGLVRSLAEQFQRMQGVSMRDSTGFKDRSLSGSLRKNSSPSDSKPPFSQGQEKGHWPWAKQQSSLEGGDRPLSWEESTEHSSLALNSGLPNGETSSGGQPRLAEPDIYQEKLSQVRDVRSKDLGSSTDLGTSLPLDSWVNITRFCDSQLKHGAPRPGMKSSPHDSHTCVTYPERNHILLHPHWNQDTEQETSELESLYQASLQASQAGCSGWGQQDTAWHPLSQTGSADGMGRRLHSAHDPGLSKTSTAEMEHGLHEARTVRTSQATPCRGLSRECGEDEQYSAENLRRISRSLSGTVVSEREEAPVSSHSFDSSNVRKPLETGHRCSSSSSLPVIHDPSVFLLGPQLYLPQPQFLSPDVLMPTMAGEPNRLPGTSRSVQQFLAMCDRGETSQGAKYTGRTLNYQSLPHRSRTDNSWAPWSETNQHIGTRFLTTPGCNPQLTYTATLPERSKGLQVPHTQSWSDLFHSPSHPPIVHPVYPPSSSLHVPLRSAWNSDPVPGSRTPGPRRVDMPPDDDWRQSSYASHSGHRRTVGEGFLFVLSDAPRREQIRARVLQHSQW
Summary of the method: as §1

USP7 = USP7 (UniProt Q93009)
Sequence of USP7 (Q93009 whole entry, looked up): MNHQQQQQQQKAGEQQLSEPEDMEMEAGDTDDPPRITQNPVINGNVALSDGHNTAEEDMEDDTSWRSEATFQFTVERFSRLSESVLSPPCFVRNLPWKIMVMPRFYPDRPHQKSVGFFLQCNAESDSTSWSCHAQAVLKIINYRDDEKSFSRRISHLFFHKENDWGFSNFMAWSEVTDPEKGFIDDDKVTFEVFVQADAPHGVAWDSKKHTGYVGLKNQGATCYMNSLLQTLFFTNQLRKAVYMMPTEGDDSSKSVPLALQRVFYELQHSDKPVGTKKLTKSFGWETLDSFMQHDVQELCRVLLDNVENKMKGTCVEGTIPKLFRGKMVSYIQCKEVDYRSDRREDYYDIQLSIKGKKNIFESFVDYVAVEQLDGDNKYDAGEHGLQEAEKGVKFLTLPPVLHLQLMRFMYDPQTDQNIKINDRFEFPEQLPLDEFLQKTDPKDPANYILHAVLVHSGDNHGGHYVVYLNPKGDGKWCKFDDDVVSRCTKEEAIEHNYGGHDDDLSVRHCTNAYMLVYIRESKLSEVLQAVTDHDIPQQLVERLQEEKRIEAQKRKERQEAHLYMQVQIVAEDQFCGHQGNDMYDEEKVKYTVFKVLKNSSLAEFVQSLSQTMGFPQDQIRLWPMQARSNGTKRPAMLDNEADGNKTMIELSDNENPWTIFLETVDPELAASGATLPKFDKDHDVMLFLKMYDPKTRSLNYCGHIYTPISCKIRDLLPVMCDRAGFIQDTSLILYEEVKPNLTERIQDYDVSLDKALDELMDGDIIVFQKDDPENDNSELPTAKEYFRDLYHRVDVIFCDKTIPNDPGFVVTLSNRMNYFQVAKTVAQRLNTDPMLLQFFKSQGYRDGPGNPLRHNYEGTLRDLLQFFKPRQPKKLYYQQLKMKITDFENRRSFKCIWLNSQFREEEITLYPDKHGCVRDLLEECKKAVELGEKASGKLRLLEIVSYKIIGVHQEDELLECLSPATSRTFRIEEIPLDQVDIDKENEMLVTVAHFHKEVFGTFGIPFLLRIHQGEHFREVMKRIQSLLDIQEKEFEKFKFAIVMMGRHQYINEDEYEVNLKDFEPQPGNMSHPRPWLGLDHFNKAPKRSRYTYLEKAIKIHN
Summary of the method: as §1

USP8 = molecular target: T5, USP8 (UniProt P40818)
T5 sequence (whole entry): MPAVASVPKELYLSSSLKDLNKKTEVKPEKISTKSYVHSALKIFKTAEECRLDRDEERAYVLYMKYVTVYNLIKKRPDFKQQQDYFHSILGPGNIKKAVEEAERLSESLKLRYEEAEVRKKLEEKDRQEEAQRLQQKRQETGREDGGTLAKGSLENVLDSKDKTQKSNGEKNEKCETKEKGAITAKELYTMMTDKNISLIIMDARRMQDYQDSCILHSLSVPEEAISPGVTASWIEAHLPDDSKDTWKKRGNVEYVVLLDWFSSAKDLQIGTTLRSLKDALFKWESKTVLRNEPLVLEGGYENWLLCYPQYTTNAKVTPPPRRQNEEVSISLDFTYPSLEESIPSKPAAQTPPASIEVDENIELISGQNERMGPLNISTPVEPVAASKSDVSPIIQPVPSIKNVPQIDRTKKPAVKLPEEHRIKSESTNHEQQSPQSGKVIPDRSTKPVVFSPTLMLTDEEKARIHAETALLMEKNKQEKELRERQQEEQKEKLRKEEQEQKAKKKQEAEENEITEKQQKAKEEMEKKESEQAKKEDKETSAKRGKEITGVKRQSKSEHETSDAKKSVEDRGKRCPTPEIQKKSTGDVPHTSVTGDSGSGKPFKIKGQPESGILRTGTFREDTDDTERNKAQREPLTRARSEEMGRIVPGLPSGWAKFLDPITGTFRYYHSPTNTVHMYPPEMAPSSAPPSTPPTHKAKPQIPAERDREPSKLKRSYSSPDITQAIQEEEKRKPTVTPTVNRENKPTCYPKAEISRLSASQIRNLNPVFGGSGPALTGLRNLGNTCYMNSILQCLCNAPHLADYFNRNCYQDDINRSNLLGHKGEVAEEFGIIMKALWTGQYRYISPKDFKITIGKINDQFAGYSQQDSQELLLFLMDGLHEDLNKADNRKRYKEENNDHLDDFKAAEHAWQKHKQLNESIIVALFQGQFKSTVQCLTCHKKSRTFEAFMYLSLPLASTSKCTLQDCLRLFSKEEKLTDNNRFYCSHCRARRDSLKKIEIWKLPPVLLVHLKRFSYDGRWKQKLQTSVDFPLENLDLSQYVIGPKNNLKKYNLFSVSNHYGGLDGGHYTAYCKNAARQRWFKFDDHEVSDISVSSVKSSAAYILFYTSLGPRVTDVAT
Summary of the method: as §1

Measured: log2 ratio of Biotin-Ahx-Ub-VS probe labelling

CC1CCc2onc(CNC(=O)CCl)c2C1 (stereo not drawn)
inactive: USP42 0.0513 | USP46 0.0919 | USP47 -0.0836 | USP48 0.185 | USP5 0.386 | USP54 0.0792 | USP7 -0.00387 | USP8 -0.212
